# Test results as given in PubChem BioAssay AID720530 (The Scripps Research Institute Molecular Screening Center, 2013).
# Among all 1,000 compounds or so, about 260 (26%) were called active. A selection follows. Unmarked numbers belong to inactive results. No stated cut-off is given here; in the data, active means inhibition above about 21%; inactive means the rest.
# Molecular target: E3 ubiquitin-protein ligase UHRF1 (Homo sapiens) (UniProt Q96T88)
# Assay: blockers of UHRF1 binding to methyl-oligo – biochemical, TR-FRET, human UHRF1, counter-screen for MBD2 inhibitor project (AID 720530);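 further: UHRF1 SRA domain binding a labeled hemimethylated CpG hairpin DNA; 0% = vehicle only and 100% = reference inhibitor with vehicle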
# Details: UHRF1 binding to methylated oligonucleotide, at 4.4 µM, stronger effect = higher value
# Chain of E3 ubiquitin-protein ligase UHRF1 (Homo sapiens) (Q96T88 whole entry, looked up, the tested form may be a part): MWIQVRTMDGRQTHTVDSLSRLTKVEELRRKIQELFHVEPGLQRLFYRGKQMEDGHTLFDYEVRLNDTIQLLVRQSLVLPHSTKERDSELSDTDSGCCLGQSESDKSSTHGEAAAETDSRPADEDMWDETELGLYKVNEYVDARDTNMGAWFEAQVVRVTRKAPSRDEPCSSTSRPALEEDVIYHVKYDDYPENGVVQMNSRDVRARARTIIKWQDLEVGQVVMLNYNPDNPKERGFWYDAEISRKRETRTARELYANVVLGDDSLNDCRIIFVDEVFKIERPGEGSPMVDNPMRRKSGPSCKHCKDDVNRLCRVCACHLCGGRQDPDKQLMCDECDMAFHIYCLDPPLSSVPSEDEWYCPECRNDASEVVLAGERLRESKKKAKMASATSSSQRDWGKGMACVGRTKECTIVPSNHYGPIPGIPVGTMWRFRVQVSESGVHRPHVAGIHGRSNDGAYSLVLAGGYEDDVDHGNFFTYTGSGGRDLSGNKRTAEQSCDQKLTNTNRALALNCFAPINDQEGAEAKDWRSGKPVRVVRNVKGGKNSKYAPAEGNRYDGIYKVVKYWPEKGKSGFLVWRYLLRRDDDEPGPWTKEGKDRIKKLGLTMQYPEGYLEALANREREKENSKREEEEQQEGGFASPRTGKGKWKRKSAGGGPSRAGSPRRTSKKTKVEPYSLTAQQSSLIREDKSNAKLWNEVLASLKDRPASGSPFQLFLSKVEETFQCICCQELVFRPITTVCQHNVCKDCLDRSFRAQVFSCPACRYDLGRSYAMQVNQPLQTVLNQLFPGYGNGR
row,Compound,inhibition
1,O=C(c1n[nH]c2c1CCC2)N1CCCC(Nc2cccc(F)c2)C1 (stereo not given),6.16%
2,COC(=O)c1cn(C)c2ccc(S(=O)(=O)N3CC(C)CC(C)C3)cc2c1=O (stereo not given),14.2%
3,Brc1ccc(-c2n(-c3ccccn3)c3ccccc3[n+]2-c2ccccn2)cc1,22.7% (active)
4,CN(C)[C@@H]1C(=O)C(C(N)=O)=C(O)[C@@]2(O)C(=O)C3=C(O)c4c(O)ccc(Cl)c4[C@@H](O)[C@H]3C[C@@H]12,12.2%
5,Cc1ccc(C)c(NC(=O)c2ccc(OC(=O)c3ccco3)cc2)c1,8.96%
6,CCN(CC)CCOc1ccc2c(c1)C(=NNC(=O)c1ccccn1)c1cc(OCCN(CC)CC)ccc1-2,108% (active)
7,Cc1c(NS(=O)(=O)c2cc(C(=O)NCCc3ccc(F)cc3)cc(Cl)c2Cl)c(=O)n(-c2ccccc2)n1C,3.95%
8,CCOC(=O)c1ccc(-n2c(CCC(=O)O)ccc2-c2ccccc2)cc1,7.24%
9,Nc1ccccc1C(=O)NC1CCCCNC1=O (stereo not given),4.32%
10,COC(=O)[C@]12C[C@H](CC(=O)NCCC(C)C)C(=O)N(CCc3ccc(OC)c(OC)c3)C1=C[C@H](C(C)(C)C)O[C@@H]2C,7.24%
11,COC(=O)c1cccc(NC(=O)c2cccc(N3C(=O)CCC3=O)c2)c1,6.97%
12,Cc1ccccc1NC(=O)CN1C(=O)N/C(=C\c2cccn2-c2cccc(C(=O)O)c2)C1=O,56.5% (active)
13,COC(=O)c1ccc2nc(C3CCCCC3)c(Cc3cccc(F)c3)n2c1,5.68%
14,Cc1cccc(NC(=O)C[C@H]2CC[C@H]3[C@@H](COc4ccc(NC(=O)Nc5ccccc5)cc4C(=O)N3C)O2)c1,0.48%
15,COc1nc(N(C)C)nc(N2CC(=O)N(CCNS(=O)(=O)c3ccc(C)cc3)C2=N)n1,6.8%
16,CCOC(=O)C1C(=O)OC2(CCCC2)C1C(=O)OCC (stereo not given),1.98%
17,CCOc1ccc(S(=O)(=O)N2CCC(c3ccccc3)CC2)cc1C(=O)O,0.13%
18,CCOc1ccc(N(CC(=O)NCCOc2ccccc2OC)S(=O)(=O)c2ccccc2)cc1,11%
19,COc1ccc(OCc2cc(C(=O)NCC3(C)COC3)no2)c(Cl)c1,2.8%
20,CNC(=O)C[C@H]1C(=O)N(c2ccc(OC)cc2)C[C@@H]1Cc1ccccc1,5.54%
21,CC(C)Oc1ccc(C2NC(=O)NC2=O)cc1 (stereo not given),6.8%
22,CN(C(=O)COC(=O)c1cc(-c2ccco2)nc2ccccc12)C1CCS(=O)(=O)C1 (stereo not given),35.3% (active)
23,COC(=O)c1ccc(CSc2nncn2N)cc1,9.29%
24,O=C(CC1CCCCC1)Nc1c2c(nn1-c1ccc(F)cc1)CS(=O)(=O)C2,5.19%
25,CCOC(=O)c1sc(NC(=O)CCN2CCOCC2)c(C(=O)OCC)c1C,-14.4%
26,COc1ccc(COC[C@H](CC(C)C)N2CCN(C(=O)c3cccc(C(F)(F)F)c3)CCC2=O)cc1,8.9%
27,COC(=O)c1ccc2nc(-c3cccc(Br)c3)c(Cc3ccc(OC)cc3C)n2c1,12.2%
28,COC(=O)c1c(NC(=O)c2ccc(S(=O)(=O)N3CCOCC3)cc2)sc2c1CCN(C(C)C)C2,29.1% (active)

row,Compound,inhibition
1,CCOc1cc(-c2noc(CCCC(=O)NC3CCCCC3)n2)ccc1OC,4.27%
2,Cc1c(C=O)n(C)n(-c2ccccc2)c1=O,0.66%
3,Cc1ccc(Cc2cnc(N)s2)o1,7.64%
4,CCOc1cc(N2CCOCC2)c(OCC)cc1NC(=O)c1cc(C)nc2ccccc12,7.08%
5,CCOc1ccc(-n2c(SCC(=O)Nc3ccc(OC)cc3)nc3sc4c(c3c2=O)CCN(C)C4)cc1,6.75%
6,COc1ccc(-n2cc(-c3ccccc3)c3c(=S)nc[nH]c32)cc1,-1.36%
7,CC(C)c1nc(CNC(=O)CC2C(=O)NCCN2Cc2cccc(F)c2F)cs1 (stereo not given),9.89%
8,COc1ccc2c(c1)c(=Cc1ccc(N(C)C)cc1)c1cc(-c3ccccc3)[n+](C)n12,83.9% (active)
9,CO/N=C(/CS(=O)(=O)c1ccc(Br)cc1)c1ccc(OC)cc1,5.83%
10,C=CCN(C(=O)[C@@H](CCCC)[C@@H](O)c1ccc(Cl)cc1)c1ccccc1,6.35%
11,Cc1cccc(CN2CCN(C3CN(Cc4cn(Cc5cc(C)cc(C)c5)nn4)S(=O)(=O)C3)CC2)c1 (stereo not given),9.39%
12,CCOc1ccc(NC(=O)c2cc(C)nc3ccccc23)cc1,3.69%
13,O=c1ccc2c(-c3ccccc3S(=O)(=O)O)c3ccc(O)c(O)c3oc-2c1O,73.8% (active)
14,COc1ccccc1C(=O)NNC(=O)CCN1C(=O)/C(=C\c2ccccc2)SC1=S,7.6%
15,C=CCn1c(=S)[nH]c2scc(-c3ccco3)c2c1=O,47.7% (active)
16,Cc1cc(C)c2nc3nc(C)cc(C)c3c(N)c2c1,46.3% (active)
17,C=CC1=C(C(=O)O)N2C(=O)[C@@H](NC(=O)/C(=N\OCC(=O)O)c3csc(N)n3)[C@H]2SC1,106% (active)
18,CCOC(=O)CCP(=O)(O)C(O)(c1ccccc1)c1ccccc1,4.07%
19,CC(=O)c1ccccc1NC(=O)COC(=O)C1COc2ccccc2O1 (stereo not given),2.18%
20,CN(C)CCNC(=O)c1ccc(Cl)c2cc3ccccc3nc12,39.7% (active)
21,C=CCN1C(=O)c2ccc(C(=O)N3CCC(C(=O)OCC)CC3)cc2C1=O,4.16%
22,COc1ccc(CNC(=O)c2c[nH]c3c(OC)cc(OC)cc3c2=O)cc1,5.78%
23,Cc1ccc(C(=O)Nc2ccc3c(c2)OCO3)cc1S(=O)(=O)N1CCCCC1,4.99%
24,COc1ccc2[nH]c3c(C)c4cc[n+](C)cc4c(C)c3c2c1,94.4% (active)
25,Cc1ccc(-c2ccnc3nc(Sc4ncc(C(F)(F)F)cc4Cl)nn23)cc1,8.79%
26,c1ccc2cc3c(NCCN4CCOCC4)ccnc3cc2c1,21.8% (active)
27,C=C1c2c(Cl)ccc(O)c2C(O)=C2C(=O)[C@]3(O)C(O)=C(C(N)=O)C(=O)[C@@H](N(C)C)[C@@H]3[C@@H](O)C12 (stereo not given in full),19.2%
